Screening results (PubChem BioAssay)
SUMO Mot1 rescue = yeast Mot1-301 growth rescue at high temperature, primary screen, SUMOylation pathway inhibitor project, S. cerevisiae, ATP luminescence, 38.5C; S. cerevisiae Mot1-301 growth rescue; percent above DMSO median, 100 means doubled; growth rescue, % at 18.8 µM; 320,000 compounds, 1% hits; AID 2716, 2010;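 active = every valid replicate shows activation above 250% relative to neutral control wells; inactive = the rest, any valid replicate at or below 250%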;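 note: OY570 slx delta 5 strain wells were the positive control but not used for scaling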
aDG glyco up = activators of alpha-DG glycosylation, primary screen, uHTS, Pro5-aDG cells, AlphaScreen; alpha-DG glycosylation AlphaScreen (IIH6); 0% Pro5, 100% B10-LARGE cell signal; activation, % at 10 µM; 360,000 compounds, 0.22% hits; AID 624168, 2012;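 active = activation of at least 8% versus controls, or a plate z-score of at least 8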;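 note: Pro5 are CHO cells carrying HIG-tagged alpha-DG that lacks glycosylation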
CR mimetic SO = reduction of superoxide in aged yeast, primary screen, HTS; superoxide response (% of plate mean), % at 10 µM; 330,000 compounds, 0.18% hits; S. cerevisiae aged cells, superoxide DHE fluorescence; active compounds read low; AID 2690, 2010;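 active = superoxide response under a set limit, about three screen SD below normal, cut at about 65% in these data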;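 note: yeast aged for seven days with compound at 30 °C before DHE staining; 100% = average MFI of all compound-treated wells on the plate with controls excluded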
MPTP inh = mitochondrial permeability transition pore inhibitors, primary screen, biochemical, isolated mouse mitochondria, absorbance | inhibition, % at 10 µM | 360,000 compounds, 1.4% hits | Ca2+ swelling absorbance, 30 min;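 active = inhibition of 50% or more, scaled per plate between neutral and stimulator controls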;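 note: 0% = DMSO wells given calcium and 100% = 1 mM EGTA wells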
FAS TE block = FAS thioesterase domain inhibitors, primary screen, biochemical, fluorescence intensity, uHTS; recombinant FAS-TE, OMFH fluorogenic substrate, fluorescence endpoint; 360,000 compounds, 0.67% hits; inhibition, % at 15 µM; Fatty acid synthase (Homo sapiens), P49327; AID 602261, 2012;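 active = compounds whose normalised, plate-corrected inhibition of enzyme fluorescence in the single-dose primary screen is 50% or more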;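 note: 0% = DMSO with enzyme and 100% = substrate without enzyme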
H9c2 protect = cardioprotection against H2O2-induced cell death, primary screen, uHTS, H9c2 cells, ATPLite luminescence; protection from H2O2 cell death, % at 20 µM; H9c2 cardiomyocytes, H2O2 injury protection, 2 h; AID 588492, 2011; 360,000 compounds, 0.63% hits;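 active = compounds giving at least 50% protection of heart cells from peroxide-induced death in the single-dose screen, raw or plate-pattern-corrected value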;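 note: 0% = DMSO wells with peroxide and 100% = DMSO wells without peroxide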
Rh123 counter = fluorescence retest of MPTP screen hits in isolated mitochondria, single concentration; 5,000 compounds, 78% hits; inhibition, % at 10 µM; AID 624504, 2012; membrane potential, Rhodamine 123 fluorescence; shares compounds with MPTP inh; in the data active = inhibition above about 22%;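 note: 0% = DMSO vehicle and 100% = positive control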
MPTP abs DR = mitochondrial permeability transition pore inhibitors, dose response, biochemical, absorbance, uHTS hits; shares compounds with MPTP inh; isolated mitochondria swelling; IC50, µM; 780 compounds, 58% hits; AID 651561, 2012; in the data active = IC50 below about 20 µM
MPTP cs DR = fluorescent counter-screen in isolated mitochondria, dose response, counter-screen for MPTP inhibitor project, biochemical, fluorescence, uHTS hits | shares compounds with MPTP inh | isolated mitochondria counterscreen, fluorescence read-out | IC50, µM | 780 compounds, 49% hits | AID 651564, 2012; in the data active = IC50 below about 80 µM
* hit, by the source's call; i = inactive; / = not tested or not shown; ! = repeats disagree. A selection: hits, their analogues and other compounds. The true share with any hit is near 3.8%.

SMILES	SUMO Mot1 rescue	aDG glyco up	CR mimetic SO	MPTP inh	FAS TE block	H9c2 protect	Rh123 counter	others
CCOC(=O)c1cc(-c2cccc(C(F)(F)F)c2)nc2nc(SC)[nH]c(=O)c12	16	0	113	-3	-4	7	/
C#CCOCCOCCOCCNc1nc(N2CCN(C(=O)CCCCCCCCCCNC(=O)Cn3cc(CCCCCN)nn3)CC2)nc(N2CCN(C(=O)CCCCCCCCCCNC(=O)[C@H]([C@@H](C)CC)n3cc(CCCCCN)nn3)CC2)n1	-7	0	108	163*	-32	3	101*
O=C(NC(NNc1ccc([N+](=O)[O-])cc1)(C(F)(F)F)C(F)(F)F)c1ccc(F)cc1	14	0	92	100*	30	-16	88*
Cc1nn(-c2ccc(NC(=O)c3ccncc3)cc2)c(C)c1Cl	154	2	99	80*	-9	-13	79*
O=S(=O)(c1ccc(Cl)c(NC(=S)N/N=C/c2c(F)cccc2F)c1)N1CCOCC1	-2	1	133	57*	6	-10	47*
CN1CCN(c2ccc(-c3cccc(NC(=O)COc4ccc(Cl)cc4Cl)c3)nn2)CC1	-15	5.2*	87	74*	-5	-19	-16	MPTP abs DR=19*;MPTP cs DR=>80
Cc1ccc(NC(=O)CSc2nnnn2-c2cccnc2)c(C)c1	-15	0	117	1	-2	-4	/
Nc1ccccc1N=Cc1ccc(-c2cccc(Cl)c2)o1	444*	0	75	67*	25	-28	66*
C[C@H](NC(=O)C1CCN(C(=O)[C@@H]2CCCN2C(=O)OC(C)(C)C)CC1)C(=O)NCc1ccc(F)cc1	/	1	/	-1	2	8	/
CCOc1ccc(-n2c(C)cc(/C=C3/C(=N)N4C(=NC3=O)SN=C4S(C)(=O)=O)c2C)cc1	-3	0	104	76*	14	-8	28*
Cc1cc(Nc2cccc(F)c2)nc(-c2ccccc2O)n1	21	0	106	59*	37	-16	51*
COc1ccc(C2=C/C(=C\c3cccc(OC(C)=O)c3)C(=O)O2)cc1	2	0	90	57*	-12	-14	60*
N#CCCN(C(=O)COC(=O)c1cccc(S(=O)(=O)Nc2ccc([N+](=O)[O-])cc2)c1)c1ccccc1	444	0	115	9	0	-3	/
COC(=O)c1ccc2c(=O)n(CCN3CCOCC3)c(SCC(=O)Nc3ccc(C)cc3)nc2c1	/	0	101	-1	11	15	/
COc1cc(NC(C)CCCN)c2nc(C)ccc2c1Oc1ccc(F)cc1 (stereo not given)	/	2	/	-2	-19	-18	/
COc1cc(-c2coc3c(C(=O)NCc4ccc(OC)c(OC)c4)cccc23)ccc1O	/	1	/	73*	-2	-13	58*
Cc1ccccc1C(=O)NC(=S)Nc1sc2c(c1C#N)CCC(C)C2 (stereo not given)	-19	0	108	16	-63	-8	/
CC(C)n1cc(CN2CCC(C(=O)Nc3ccc(Oc4ccccc4F)cc3)CC2)cn1	22	1	100	83*	-2	-8	14	MPTP abs DR=4.6*;MPTP cs DR=26*
CCC1Sc2ccc(S(=O)(=O)Nc3ccc(OC)c(OC)c3)cc2NC1=O (stereo not given)	-10	1	103	95*	5	-14	87*
O=C(CSc1nc(-c2ccco2)cc(C(F)(F)F)n1)Nc1ccc(C(=O)N2CCCCC2)cc1	2	1	103	54*	9	-12	92*
C=C(C)c1cccc(C(C)(C)NC(=O)Nc2ccc(C(C)=O)cc2)c1	-14	0	101	82*	3	1	83*
CN(CC(=O)N1CCN(Cc2ccccc2)CC1)C(=O)Cc1cccc2ccccc12	-10	0	105	-2	0	-3	/
CN(C)C(=O)CCc1ccc2c3c([nH]c2c1)[C@]1(CCC2CCCC2)[C@@H](C(=O)N2CCOCC2)C[C@H](CC(=O)NCc2cccc(C(F)(F)F)c2)C(=O)N1CC3	/	0	107	0	22	-10	/
CC(=O)Nc1ccc(S(=O)(=O)NCCC(=O)OCC(=O)c2ccc(Br)cc2)cc1	78	0	100	59*	-2	-5	87*
O=C(Nc1ccc([N+](=O)[O-])cc1)/C(=C/c1cccc([N+](=O)[O-])c1)NC(=O)C1CCCCC1	1	0	107	98*	59*	-7	75*
SMILES	SUMO Mot1 rescue	aDG glyco up	CR mimetic SO	MPTP inh	FAS TE block	H9c2 protect	Rh123 counter	others
CCOc1cc(C(=O)N(C)CC(=O)Nc2cccc(F)c2)ccc1OCC(=O)N1CCCCC1	-12	0	95	-2	-8	11	/
CC1(C)CC(=O)C=C(NCC(O)c2ccccc2)C1 (stereo not given)	6	0	109	1	-7	-2	/
COc1ccc(-c2nc(CCNC(=O)c3cccs3)cs2)cc1	-14	0	105	64*	4	-13	15	MPTP abs DR=i;MPTP cs DR=47*
CC[n+]1c(/C=C2\Sc3ccccc3N2C)ccc2cccc(C)c21	/	4	/	106*	-23	-22	100*
COc1cccc(COc2cc3ccccc3nc2C)c1	385	6	99	97*	18	-14	94*
O=C(Nc1nnc(Cc2ccc([N+](=O)[O-])cc2)s1)Nc1ccccc1F	-8	1	88	10	0	-3	/
O=C(NCc1nc(-c2ccc(C(F)(F)F)cc2)no1)Nc1ccc(F)cc1F	15	0	110	54*	4	-4	69*
CCn1cc([N+](=O)[O-])c(C(=O)N2N=C(c3ccc(Cl)c(Cl)c3)CC2c2ccccc2O)n1 (stereo not given)	9	1	99	0	30	7	/
COc1ccc(/C=C2/SC(=S)N(c3ccc(S(=O)(=O)Nc4nccs4)cc3)C2=O)cc1	15	0	97	89*	3	-10	64*
Cc1cc(C)cc(NC(=O)Nc2ccc3c(c2)N(C)C(=O)CS3)c1	-8	0	112	49	14	-9	/
O=C(NCc1cccs1)C1C(=O)Nc2ccccc2C(=O)N1C1CCCC1 (stereo not given)	/	0	/	-1	/	/	/
CSCCC(C)N1CCC(Oc2ccc(C(=O)NCc3ccccn3)cc2)CC1 (stereo not given)	/	0	/	0	-2	9	/
COc1cc(-c2nc(-c3ccccc3)c(-c3ccc(F)cc3)[nH]2)cc2c1OCO2	-4	2	86	89*	24	-14	63*
CCN(CC)S(=O)(=O)c1ccc(NC(=O)COC(=O)CNC(=O)C2CCCCC2)cc1	/	0	/	0	0	-4	/
CCOC(=O)c1cc2sc(C)cc2n1CC(=O)Nc1cccc(C)c1C	125	0	85	11	1	9	/
Cc1ccc([C@@H]2C[C@H]3[C@@H](CN2S(=O)(=O)c2ccc(C)cc2)C(=O)C[C@@H](c2ccccc2)N3S(=O)(=O)c2ccc(C)cc2)cc1	/	0	/	-1	31	-8	/
